The source of these data is PubChem BioAssay AID488977 (Johns Hopkins Ion Channel Center, 2010).

In all, about 310,000 compounds went through this assay and about 1,500 (0.48%) were called active.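 How the source made its calls: active means initial fluorescence not abnormally high and integrated response B-score, plate-corrected, over 3 SD above library mean; inactive means the rest.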 The list comes from a sample in which actives are over-represented; it also holds similar structures and randomly drawn compounds.

Chain of High affinity choline transporter 1 (Homo sapiens) (Q9GZV3 whole entry, looked up): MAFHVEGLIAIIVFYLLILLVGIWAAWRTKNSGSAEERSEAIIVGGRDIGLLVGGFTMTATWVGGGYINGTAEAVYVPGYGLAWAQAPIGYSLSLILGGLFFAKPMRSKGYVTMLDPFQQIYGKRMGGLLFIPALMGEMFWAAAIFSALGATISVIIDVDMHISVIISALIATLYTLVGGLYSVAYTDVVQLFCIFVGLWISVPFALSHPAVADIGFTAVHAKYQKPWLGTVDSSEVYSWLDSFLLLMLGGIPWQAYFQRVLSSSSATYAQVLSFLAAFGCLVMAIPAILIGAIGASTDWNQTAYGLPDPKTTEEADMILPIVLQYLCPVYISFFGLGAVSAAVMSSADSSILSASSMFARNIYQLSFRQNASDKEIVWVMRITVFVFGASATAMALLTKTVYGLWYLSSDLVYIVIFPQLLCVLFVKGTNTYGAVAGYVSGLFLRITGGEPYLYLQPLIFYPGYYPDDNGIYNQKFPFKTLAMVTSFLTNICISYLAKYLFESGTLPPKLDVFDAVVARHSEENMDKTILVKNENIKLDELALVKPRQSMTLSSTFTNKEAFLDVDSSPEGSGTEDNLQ

This assay addresses High affinity choline transporter 1 (Homo sapiens) (UniProt Q9GZV3). Put plainly: allosteric activators of human choline transporter – cell-based, membrane potential dye, choline EC20, primary screen (AID 488977). The note with it: CHT-expressing cells, at 10 µM; B-score: hits give high values, LV-AA mutant CHT in HEK293 cells unless noted; outcome: LV-AA mutant CHT in HEK293 cells unless noted.
Regarding `CN1CCN(c2cc(N3CCNCC3)ccc2[N+](=O)[O-])CC1`, the B-score is 8.44 (active).
On the same count and under the same terms, next, `CC(=O)Nc1ccc(C(=O)C(Cc2ccccc2)N(C)C)cc1` (stereo not given): “inactive”.
Regarding `CCN1CCN(c2ccc([N+](=O)[O-])cc2C#N)CC1`, the B-score result is “inactive”.
On the same count and under the same terms, the same measure for `O=[N+]([O-])c1cnc2ccc3ccccc3c2c1`: “inactive”.
On the same count and under the same terms, the same measure for `C=CC12CN(C)[C@@H]3C4CO[C@H](C[C@H]41)[C@]1(C(=O)Nc4ccccc41)[C@@H]32` (stereo not given in full): “inactive”.
As for `CCCCCn1c(=O)c(C(=O)Nc2c(C)n(C)n(-c3ccccc3)c2=O)c(O)c2ccccc21`, the B-score is 8.71 (active).
On the same count and under the same terms, the same measure for `CNCC(O)c1cc(F)c(OCc2ccccc2)c(OCc2ccccc2)c1F` (stereo not given): “inactive”; for `CCCCCn1c(=O)c(C(=O)NCc2ccccc2)c(O)c2ccccc21`: “inactive”.
Turning to `CCCCn1c(=O)c(C(=O)Nc2ccccc2Cl)c(O)c2ccccc21`, the B-score result is “inactive”.
Consider `Cc1nc2ccc(N3CCN(C)CC3)cc2nc1C`, for which the B-score was 6.37 (active).
The same measure, in the same setting: next, `C/C(=N/O)c1ccc2ccc3ccccc3c2c1`: “inactive”; `COC(=O)C1=C(c2cc3ccccc3o2)C[C@@H]2CC[C@H]1N2C(=O)NC1CCCCC1`: “inactive”; `COC(=O)C1=C(c2cc3ccccc3s2)C[C@@H]2CC[C@H]1N2C(=O)NCCO`: “inactive”.
On to `O=C(N/N=C/c1c(O)n(C2CC2)c(=S)[nH]c1=O)c1ccccc1Cl`, for which the outcome was “inactive [setting not given]”.
As to `COC(=O)C1=C(c2ccccc2)C[C@@H]2CC[C@H]1N2C(=O)N1CCCCC1`, the B-score entry is “inactive”.
